Inconclusive results are not listed. Calls of active or inactive are those of the source. Unless noted, calls follow the shape of the dose curve; as a rule, active = well fitted curve in the direction sought with a large enough effect; inconclusive = small, poorly fitted or top-dose-only effect, or another doubt; inactive = no such curve, though single readings can be large; an effect the other way counts as inactive or inconclusive.

Consider six compounds from PubChem BioAssay (NCATS).

The target in test [1] is Lysosomal acid glucosylceramidase (Homo sapiens) (UniProt P04062). Put plainly: Glucocerebrosidase-p2 (AID 348; in the data active = potency below about 10 µM; also: potency is read from the fitted curve at half-maximal effect). The note with it: purified GBA, blue fluorogenic substrate, 40 min. An outline of the steps: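 Normal human glucocerebrosidase (0.2 nM) with blue fluorogenic substrate (80 uM final) in citrate/phosphate pH 5.9 with 10mM sodium taurocholate, 0.01% tween-20; 40 min RT, NaOH/glycine stop; fluorescence Ex 365/Em 440; AC50 from a titration from 0.6 nM upwards.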

Test [2] in a line: AP1 Signaling Pathway (AID 357; active = well fitted curve in either direction with a large enough effect, not every such curve was filed as active;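 also: ME-180 reporter cells stimulated with EGF at its EC50 level; % is scaled to controls: 0 for no effect and ±100 for the full control effect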). The note with it: ME-180 AP-1-bla reporter, EGF-induced, beta-lactamase ratio, 5 h; at 7.69 µM (top of the series) unless noted. In a few lines:
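Titration-series screen for positive or negative modulators of EC50 EGF-induced signaling in ME-180 cells carrying an AP-1-driven beta-lactamase reporter. After 5 hours at 37 degrees Celsius, CCF4 460nm/530nm emission ratio gave %Activity; AC50 values derived.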

Test [3] has as its target Cytochrome P450 1A2 (Homo sapiens) (UniProt P05177). Put plainly: p450-cyp1a2 (AID 410; calls by dose curve; also: potency is read from the fitted curve at half-maximal effect). As to conditions: recombinant CYP1A2, luciferin-ME demethylation, luminescence; series mostly up to 57 µM. An outline of the steps:
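Read-out is luminescence from luciferin produced by CYP1A2 demethylation of Luciferin-ME (100uM, at Km). Detection reagent stopped the 60 min NADPH-dependent reaction; signals were normalized to 57 uM furafylline.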

Test [4] is described as follows: NFAT Signaling Pathway (AID 444; active = well fitted curve in either direction with a large enough effect, not every such curve was filed as active;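 also: carbachol stimulus at about its EC50 of 1 µM final; % is scaled to controls: 0 for no effect and ±100 for the full control effect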). The note with it: Jurkat NFAT-bla M1, carbachol, beta-lactamase ratio, 5 h; at 7.69 µM (top of the series) unless noted. An outline of the steps: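 Jurkat cells with NFAT-driven β-lactamase reporter and co-expressed M1 receptor, stimulated with carbachol (final 1 uM, ~EC50), compound titration, 5 h at 37 °C. CCF4 loaded 1 h at RT; 460/530 nm ratio gave %activity and AC50.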

The target in test [5] is Glucocorticoid receptor (Homo sapiens) (UniProt P04150). Put plainly: GR-EFC Redistribution (AID 451; calls by dose curve; also: potency is read from the fitted curve at half-maximal effect). The note with it: CHO-K1 GR-EFC translocation, beta-gal luminescence, 2 h. An outline of the steps: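 CHO-K1 cells expressing nuclear EA and GR-ED fragments of b-gal; compounds titrated up to 46 uM final, 2 h at 37 C. GR nuclear translocation read as complemented b-gal luminescence after 1 h RT detection.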

Test [6] concerns the target Mitogen-activated protein kinase 10 (Mus musculus) (UniProt Q61831). Put plainly: JNK3 AlphaScreen Assay (AID 530; active = well fitted curve in either direction with a large enough effect, not every such curve was filed as active;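 also: kinase came from lysate of stimulated human HepG2 cells; signal reports phosphorylation of biotinylated GST-cJun 1-79 at Ser73 with 10 µM ATP; % is scaled to controls: 0 for no effect and ±100 for the full control effect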). The note with it: JNK3 lysate, c-Jun phosphorylation; series mostly up to 57.1 µM. In a few lines: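 HepG2 lysate (IL-1b/TNFa pre-activated) + biotin-GST-cJun 1-79 + anti-pSer73 cJun; cpd titration, 15 min RT; ATP 10 uM start; Tris pH 7.6, MgCl2, DTT, vanadate; beads in EDTA buffer; AlphaScreen.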

In test [7] the target is 3',5'-cyclic-AMP phosphodiesterase 4B (Homo sapiens) (UniProt Q07343). In words: qHTS Assay for Inhibitors of PDE-IV (AID 607; active = well fitted activation curve with a large enough effect in the main read-out, with a control signal flat, not every such curve was filed as active; also: % of control where 0% means no effect). The note with it: HEK293 ACTOne CNG channel cells, membrane potential fluorescence; series mostly up to 22.9 µM. In a few lines: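 HEK293 ACTOne cells with CNG channel (1000/well), endogenous PDE4; membrane potential dye, compounds up to 22.9 uM final. Fluorescence Ex 535/Em 590; RO 20-1724 (100 uM final) as reference.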

For test [8], the target named is Cytochrome P450 3A4 (Homo sapiens) (UniProt P08684). In words: qHTS Assay for Activators of Cytochrome P450 3A4 (AID 885). Also: nearly all actives have a fitted effect of over 65% in size. The note with it: recombinant CYP3A4, Luciferin-PPXE luminescence, 60 min; series mostly up to 57.1 µM. In a few lines:
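Human CYP3A4 dealkylates Luciferin-PPXE to luciferin, which luciferase detection converts to light. Substrate was at its KM (25uM), buffer 200mM KPO4, reaction 60 min at RT.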
(Quantitative high-throughput screening tests each substance at several concentrations.)

Test [9] is described as follows: qHTS Assay for Lipid Storage Modulators (AID 1519; calls by dose curve). The note with it: Drosophila S3 cells, BODIPY lipid droplet/cell ratio, laser cytometry, cells loaded with oleic acid; for activity change, negative = inhibition: at 57.5 µM (top of the series). An outline of the steps:
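Cells seeded at 5,000 per well were treated with compounds over a concentration series and loaded with oleic acid (400 uM, as added). Lipid droplet fluorescence (488 nm excitation, 500-530 nm channel) was read by laser-scanning cytometry and normalized to 20 uM Triacsin C.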

Test [10] is described as follows: Primary qHTS for small molecule stabilizers of the endoplasmic reticulum resident proteome: Secreted ER Calcium Modulated Protein (SERCaMP) assay (AID 1508630). Also: % is scaled to controls: 0 for no effect and ±100 for the full control effect. As to conditions: SH-SY5Y GLuc-SERCaMP (Gaussia luciferase released on ER calcium loss) secretion, thapsigargin, luminescence; series mostly up to 38.4 µM. In a few lines: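 The SH-SY5Y reporter protocol was run at 3 concentrations up to 38.3 uM (primary) or 11 concentrations (follow-up): 16 h compound, 100 nM thapsigargin for 4 h, then extracellular luciferase luminescence.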

Test [11] has as its target Cytochrome P450 2C9 (Homo sapiens) (UniProt P11712). In words: qHTS Assay for Inhibitors and Substrates of Cytochrome P450 2C9 (AID 883). Also: % is scaled to controls: 0 for no effect and ±100 for the full control effect; nearly all actives have a fitted effect of over 60% in size. The note with it: recombinant CYP2C9, luciferin-H luminescence, 60 min; series mostly up to 57.1 µM. An outline of the steps:
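Human CYP2C9 (10nM) with Luciferin-H at 100uM (its KM) in 25mM KPO4; compound preincubated 10 min at 37C, then NADPH regeneration for 60 min at 37C. Luciferin read by luminescence after detection reagent; normalized to 57uM sulphaphenazole as full inhibition.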

The target in test [12] is Cytochrome P450 3A4 (Homo sapiens) (UniProt P08684). Put plainly: qHTS Assay for Inhibitors and Substrates of Cytochrome P450 3A4 (AID 884). Also: nearly all actives have a fitted effect of over 50% in size. Also: potency is read from the fitted curve at half-maximal effect. As to conditions: recombinant CYP3A4, Luciferin-PPXE luminescence; series mostly up to 57.1 µM. In a few lines:
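Luminescent readout of luciferin produced by CYP3A4 (20 nM) dealkylation of Luciferin-PPXE, 25 uM (its KM). NADPH-driven reaction ran 60 min at RT after 10 min compound preincubation; data scaled to 57 uM ketoconazole as 100% inhibition.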

The target of test [13] is Cytochrome P450 2C19 (Homo sapiens) (UniProt P33261). In words: qHTS Assay for Inhibitors and Substrates of Cytochrome P450 2C19 (AID 899). Also: nearly all actives have a fitted effect of over 60% in size. Also: potency is read from the fitted curve at half-maximal effect. As to conditions: recombinant CYP2C19, luciferin-H EGE luminescence; series mostly up to 57.1 µM. In a few lines:
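5 nM human CYP2C19 with 10uM Luciferin-H EGE (at KM) in 50mM KPO4, compound preincubated 10 min at 37C, then NADPH regeneration for 60 min at 37C. Luciferin read by luminescence after detection reagent; normalized to 57uM ketoconazole as full inhibition.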

Test [14] in a line: Stat Signaling Pathway (AID 446; active = well fitted curve in either direction with a large enough effect, not every such curve was filed as active). As to conditions: ME-180 (cervical carcinoma) SIE beta-lactamase reporter, IL-6 stimulated, 5 h; at 7.69 µM (top of the series) unless noted. In a few lines:
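Normalization used AC90 stimulation (300 pM IL-6) and AC90 inhibition (125 nM pan-JAK inhibitor at 40 pM IL-6). The underlying signal is SIE-driven beta-lactamase in ME-180 cells after 5 h IL-6 exposure with compound.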

In test [15] the target is Glucocorticoid receptor (Homo sapiens) (UniProt P04150). Put plainly: GR-GFP Redistribution (AID 450;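 active = compounds whose dose series gives a full or clear partial fitted curve of increased nuclear translocation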; also: potency is read from the fitted curve at half-maximal effect). The note with it: U2OS GR-GFP nuclear translocation, laser cytometry, 2 h.
Test [16] is described as follows: Confirmation and Secondary Assay for Modulators of Hemoglobin Beta Chain Splicing at IVS2 654 locus (AID 910).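 Also: HeLa cells stably carrying EGFP split by mutant beta-globin IVS2-654 intron; % of control where 0% means no effect.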 As to conditions: HeLa EGFP-654 splicing reporter, GFP fluorescence, 48 h; series mostly up to 38.3 µM. In a few lines:
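HeLa cells stably expressing EGFP interrupted by β-globin IVS2-654 intron, seeded overnight in Opti-MEM/2% FCS, then treated 2 days at 37 °C. Restored splicing read as total peak GFP intensity per well by laser scanning cytometry (488 nm excitation, 500–520 nm emission); 500 nM antisense PNA as control.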

Test [17] can be described thus: Confirmation and Secondary Assay for Modulators of Hemoglobin Beta Chain Splicing at IVS2 705 locus (AID 930).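 Also: HeLa cells stably expressing the EGFP-705 splicing reporter; GFP fluorescence per well restored by corrected splicing of the IVS2-705 intron in EGFP; % of control where 0% means no effect.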 As to conditions: HeLa EGFP-705 splicing reporter, GFP fluorescence, 48 h; series mostly up to 38.3 µM. An outline of the steps: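 First, HeLa EGFP-705 cells are seeded at 500/well in Optimem with 2% FCS and left overnight. Next, compound or DMSO is added for 2 days. Finally wells are laser-scanned and total peak GFP intensity scored.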

Where [18] appears, read: measured here: cell count channel max response.
The mark [19] stands for this setting: measured here: lipid channel max response.

Sequence of Glucocorticoid receptor (Homo sapiens) (P04150 whole entry, looked up, the tested form may be a part): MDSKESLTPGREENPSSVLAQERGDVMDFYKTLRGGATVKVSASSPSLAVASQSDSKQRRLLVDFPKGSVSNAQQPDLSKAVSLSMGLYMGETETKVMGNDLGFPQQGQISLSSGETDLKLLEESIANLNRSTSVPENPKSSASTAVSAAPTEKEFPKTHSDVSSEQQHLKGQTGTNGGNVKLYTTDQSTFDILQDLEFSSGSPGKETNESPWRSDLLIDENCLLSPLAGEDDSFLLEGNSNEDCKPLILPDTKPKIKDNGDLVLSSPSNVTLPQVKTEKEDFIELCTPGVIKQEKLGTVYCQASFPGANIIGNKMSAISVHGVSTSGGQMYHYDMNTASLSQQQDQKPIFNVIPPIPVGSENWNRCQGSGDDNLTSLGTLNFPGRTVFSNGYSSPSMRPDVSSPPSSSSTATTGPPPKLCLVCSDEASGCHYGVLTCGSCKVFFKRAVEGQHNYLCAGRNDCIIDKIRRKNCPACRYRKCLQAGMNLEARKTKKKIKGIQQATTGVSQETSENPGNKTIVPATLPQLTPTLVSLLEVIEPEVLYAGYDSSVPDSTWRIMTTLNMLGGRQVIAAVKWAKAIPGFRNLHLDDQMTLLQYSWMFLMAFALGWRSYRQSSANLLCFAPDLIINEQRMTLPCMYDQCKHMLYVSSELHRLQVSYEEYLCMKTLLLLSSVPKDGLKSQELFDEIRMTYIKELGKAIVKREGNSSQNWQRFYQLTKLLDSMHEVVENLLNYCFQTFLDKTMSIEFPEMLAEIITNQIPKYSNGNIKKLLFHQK
Sequence of Cytochrome P450 1A2 (Homo sapiens) (P05177 whole entry, looked up): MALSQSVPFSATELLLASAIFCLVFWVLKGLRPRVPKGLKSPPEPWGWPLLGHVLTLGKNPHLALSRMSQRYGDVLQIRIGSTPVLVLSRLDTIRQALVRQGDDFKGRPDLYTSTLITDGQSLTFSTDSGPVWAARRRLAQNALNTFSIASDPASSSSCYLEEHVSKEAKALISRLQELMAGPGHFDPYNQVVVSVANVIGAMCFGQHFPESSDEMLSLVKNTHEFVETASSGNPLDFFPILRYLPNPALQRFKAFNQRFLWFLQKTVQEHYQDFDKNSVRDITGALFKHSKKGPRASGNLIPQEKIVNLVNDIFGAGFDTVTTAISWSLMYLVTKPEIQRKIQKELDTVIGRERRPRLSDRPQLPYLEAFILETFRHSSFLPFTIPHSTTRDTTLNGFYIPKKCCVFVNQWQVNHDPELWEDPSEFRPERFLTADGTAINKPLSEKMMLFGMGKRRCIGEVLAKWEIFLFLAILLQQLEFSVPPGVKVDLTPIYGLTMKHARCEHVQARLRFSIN
Sequence of Lysosomal acid glucosylceramidase (Homo sapiens) (P04062 whole entry, looked up): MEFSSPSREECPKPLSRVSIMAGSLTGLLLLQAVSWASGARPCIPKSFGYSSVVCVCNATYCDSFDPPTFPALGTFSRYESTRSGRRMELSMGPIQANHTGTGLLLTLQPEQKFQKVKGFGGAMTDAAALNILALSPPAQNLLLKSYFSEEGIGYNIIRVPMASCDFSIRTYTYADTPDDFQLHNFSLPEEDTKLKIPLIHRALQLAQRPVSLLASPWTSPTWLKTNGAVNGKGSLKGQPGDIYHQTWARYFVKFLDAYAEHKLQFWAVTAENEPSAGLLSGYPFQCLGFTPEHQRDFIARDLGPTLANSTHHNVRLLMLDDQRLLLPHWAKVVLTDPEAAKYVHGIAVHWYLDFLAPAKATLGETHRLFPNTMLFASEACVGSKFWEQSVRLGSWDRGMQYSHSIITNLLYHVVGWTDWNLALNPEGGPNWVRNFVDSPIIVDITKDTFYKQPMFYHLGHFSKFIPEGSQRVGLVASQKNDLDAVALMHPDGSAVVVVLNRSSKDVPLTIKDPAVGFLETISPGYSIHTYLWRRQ
Sequence of Cytochrome P450 3A4 (Homo sapiens) (P08684 whole entry, looked up): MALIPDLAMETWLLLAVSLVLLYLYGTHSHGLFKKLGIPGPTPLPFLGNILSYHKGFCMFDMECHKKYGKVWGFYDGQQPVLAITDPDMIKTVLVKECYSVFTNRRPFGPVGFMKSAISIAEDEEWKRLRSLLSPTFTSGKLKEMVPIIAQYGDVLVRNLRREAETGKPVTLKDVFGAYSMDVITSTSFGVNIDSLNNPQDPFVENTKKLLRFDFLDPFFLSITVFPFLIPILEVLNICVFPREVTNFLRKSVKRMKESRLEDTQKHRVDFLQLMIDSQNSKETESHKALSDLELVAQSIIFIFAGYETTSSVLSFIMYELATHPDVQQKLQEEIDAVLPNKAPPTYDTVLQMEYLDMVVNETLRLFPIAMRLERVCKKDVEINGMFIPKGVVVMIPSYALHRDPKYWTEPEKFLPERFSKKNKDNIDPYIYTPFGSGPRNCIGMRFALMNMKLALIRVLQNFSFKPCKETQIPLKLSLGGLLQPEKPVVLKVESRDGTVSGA
Sequence of 3',5'-cyclic-AMP phosphodiesterase 4B (Homo sapiens) (Q07343 whole entry, looked up): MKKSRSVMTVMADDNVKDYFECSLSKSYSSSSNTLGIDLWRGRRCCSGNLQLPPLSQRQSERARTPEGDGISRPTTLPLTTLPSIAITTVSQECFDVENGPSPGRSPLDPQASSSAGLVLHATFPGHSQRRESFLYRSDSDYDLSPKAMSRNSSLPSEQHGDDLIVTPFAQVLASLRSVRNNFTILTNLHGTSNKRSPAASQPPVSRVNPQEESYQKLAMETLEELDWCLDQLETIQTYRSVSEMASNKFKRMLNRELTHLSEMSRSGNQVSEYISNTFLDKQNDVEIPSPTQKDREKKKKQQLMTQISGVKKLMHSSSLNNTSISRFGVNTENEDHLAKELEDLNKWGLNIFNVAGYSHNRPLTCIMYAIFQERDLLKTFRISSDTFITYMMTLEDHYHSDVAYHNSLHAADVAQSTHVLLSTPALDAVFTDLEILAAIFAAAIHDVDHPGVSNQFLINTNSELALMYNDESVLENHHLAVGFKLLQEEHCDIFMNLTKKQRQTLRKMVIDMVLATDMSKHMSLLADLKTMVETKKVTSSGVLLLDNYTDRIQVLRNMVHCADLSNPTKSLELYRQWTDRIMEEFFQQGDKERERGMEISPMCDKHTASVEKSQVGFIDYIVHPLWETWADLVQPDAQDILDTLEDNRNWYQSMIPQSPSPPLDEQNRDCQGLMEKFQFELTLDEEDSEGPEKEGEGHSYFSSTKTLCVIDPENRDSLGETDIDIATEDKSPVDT
Sequence of Cytochrome P450 2C19 (Homo sapiens) (P33261 whole entry, looked up): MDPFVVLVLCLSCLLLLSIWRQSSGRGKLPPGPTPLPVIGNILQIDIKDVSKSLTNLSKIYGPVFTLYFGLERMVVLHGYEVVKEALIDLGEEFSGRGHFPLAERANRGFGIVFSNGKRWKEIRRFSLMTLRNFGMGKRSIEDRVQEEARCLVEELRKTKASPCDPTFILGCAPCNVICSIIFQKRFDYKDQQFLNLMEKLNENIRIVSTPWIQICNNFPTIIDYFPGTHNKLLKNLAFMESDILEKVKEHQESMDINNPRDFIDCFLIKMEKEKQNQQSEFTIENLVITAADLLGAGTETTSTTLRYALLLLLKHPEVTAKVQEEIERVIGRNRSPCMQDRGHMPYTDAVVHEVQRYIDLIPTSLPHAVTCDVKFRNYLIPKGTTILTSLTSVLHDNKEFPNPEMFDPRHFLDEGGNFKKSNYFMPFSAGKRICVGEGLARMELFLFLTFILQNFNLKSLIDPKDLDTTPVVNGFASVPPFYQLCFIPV
Sequence of Cytochrome P450 2C9 (Homo sapiens) (P11712 whole entry, looked up): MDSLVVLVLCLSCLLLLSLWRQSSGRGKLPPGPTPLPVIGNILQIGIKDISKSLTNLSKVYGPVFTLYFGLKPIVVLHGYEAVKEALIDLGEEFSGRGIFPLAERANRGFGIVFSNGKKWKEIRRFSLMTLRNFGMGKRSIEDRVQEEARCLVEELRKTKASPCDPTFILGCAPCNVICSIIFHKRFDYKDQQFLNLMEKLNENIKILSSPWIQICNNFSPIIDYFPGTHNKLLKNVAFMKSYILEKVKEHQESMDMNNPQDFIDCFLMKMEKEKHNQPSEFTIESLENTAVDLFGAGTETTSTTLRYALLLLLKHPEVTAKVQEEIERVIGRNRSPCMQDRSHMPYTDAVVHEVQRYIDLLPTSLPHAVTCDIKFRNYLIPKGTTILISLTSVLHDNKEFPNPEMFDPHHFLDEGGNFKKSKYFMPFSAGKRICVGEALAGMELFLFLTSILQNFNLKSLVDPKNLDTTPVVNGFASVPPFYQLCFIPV

Regarding `O=C(Nc1ccccc1)N1CCC2(CC1)CCN(S(=O)(=O)c1ccccc1)CC2`, the Potency in [1] is > 11.4 µM (inactive); in test [3], 7.94 µM (active); in [5] it was > 46 µM (inactive). Also, the figures for the activity change, negative = inhibition in test [2], in [4] and in [9] were -0.036% (inactive), 21.1% (inactive) and 3.55% (inactive), respectively. Besides, in test [6], the compound was called inactive. Also, the Potency result in test [7], in test [8] and in test [10] was “inactive” in each case. The max response is -0.439% in test [9] (setting [18]) and 7.34% in [9] (setting [19]).

For `Cc1noc(C)c1C(=O)N1CCC2(CC1)CCN(c1cccc(-c3ccccc3)c1)CC2`, the values for the Potency in test [1] and in [5] were > 11.4 µM (inactive) and > 46 µM (inactive), respectively. In addition, the activity change, negative = inhibition in test [2] was -13.8% (inactive); in test [4], -2.13% (inactive); in test [9] it was -7.36% (inactive). In addition, the Potency entry in test [3], in test [7], in test [11], in test [12], in test [13] and in test [10] was “inactive” each time. Besides, in test [6], the outcome was inactive. In addition, the max response was -11.4% in [9] (setting [18]) and -15.8% in test [9] (setting [19]).

On to `Cc1ccccc1-c1cncnc1N(C)Cc1ccco1`, for which the Potency in test [1] was > 11.4 µM (inactive); in test [3], 15.8 µM (active); in [15], > 46 µM (inactive); in [5] it was > 46 µM (inactive); in [12] it was 1.58 µM (active); in test [13] it was 5.01 µM (active). In addition, the results for the activity change, negative = inhibition in [2] and in test [9] were -3.79% (inactive) and 8.25% (inactive), respectively. In addition, the activity, negative = inhibition in [14] is 11.8% (inactive). Moreover, the compound was called inactive in test [6], in test [16] and in test [17]. The Potency result in test [7], in test [8] and in test [10] was “inactive” throughout. Also, the max response was -7.61% in test [9] (setting [18]) and 2.41% in test [9] (setting [19]).

With `COCC(=O)N1CCC2(CC1)CN(Cc1ccc(C#N)cc1)C2`, the Potency was > 11.4 µM (inactive) in test [1] and > 46 µM (inactive) in [5]. Besides, the activity change, negative = inhibition is 3.59% (inactive) in [2], -16.7% (inactive) in test [4] and -4.37% (inactive) in test [9]. The Potency result in [3], in [7] and in test [10] was “inactive” in each case. In addition, the compound was called inactive in test [6]. In addition, the max response in test [9] (setting [18]) turned out to be 8.42%; in [9] (setting [19]), 5.18%.

As for `Cn1cccc1C(=O)N1CCC2(CCCN(c3ccccc3)C2)CC1`, the Potency was > 11.4 µM (inactive) in test [1], 10 µM (active) in test [3], > 46 µM (inactive) in [5] and 7.94 µM (active) in test [13]. Besides, the activity change, negative = inhibition is -3.96% (inactive) in test [2], 5.63% (inactive) in [4] and 1.89% (inactive) in [9]. Moreover, the activity, negative = inhibition in [14] was -6.3% (inactive). Moreover, the Potency entry in test [8] and in test [10] was “inactive” throughout. For the same compound, the figures for the max response in test [9] (setting [18]) and in test [9] (setting [19]) were 1.38% and 7.11%, respectively.

For the compound `c1ccc(-c2cccc(N3CC[C@@]4(CCCNC4)C3)c2)cc1`, the Potency was > 11.4 µM (inactive) in [1], 12.6 µM (active) in [3] and > 46 µM (inactive) in [5]. For the same compound, the activity change, negative = inhibition in test [2] was 1.23% (inactive); in test [4] it was 6.24% (inactive); in [9], 1.77% (inactive). Also, the activity, negative = inhibition in test [14] is -6.03% (inactive). The Potency entry in [8] and in test [10] was “inactive” throughout. Further, the values for the max response in [9] (setting [18]) and in test [9] (setting [19]) were -28.1% and -22.7%, respectively.
